Experimental data from PubChem BioAssay AID1159580 (chemical genetic matrix, 2015).
Values joined by “and” are separate entries in the source; they are usually repeats but may differ in a detail not shown here. Identical values can stand only once. The campaign covered roughly 5,500 compounds. About 2,000 (36%) were called active. Another 18% or so got no clear call; they are omitted. Rule as the data show it: active = normalized growth mostly below about 0.91 (no sharp cut-off); inconclusive = no clear call, values can overlap the other calls; inactive = mostly above about 0.92. The list shows a part of the results.

Test: chemical genetic growth profiling, strain panel (AID 1159580);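 also: tested at 20 µM; growth read once vehicle control cultures reached saturation at 30 °C; 1 = growth at the plate median or of vehicle wells; lower values mean less growth of the strain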
Conditions: S. cerevisiae deletion strains, growth OD

Measured: normalized growth

CC/C(=C(\c1ccccc1)c1ccc(OCCN(C)C)cc1)c1ccccc1
0.0507 (active) and 0.883 (inactive): locus YJL095W, strain BCK1, stronger effect = lower value
0.0499 (active) and 0.883 (inactive): locus YHR030C, strain SLT2, stronger effect = lower value
inactive: locus YAL040C, strain CLN3, stronger effect = lower value 1.04 | locus YER002W, strain NOP16, stronger effect = lower value 1.02 | locus YHR079C, strain IRE1, stronger effect = lower value 0.883 | locus YJR066W, strain TOR1, stronger effect = lower value 0.888
active: locus YAL013W, strain DEP1, stronger effect = lower value 0.0667 | locus YAL021C, strain ccr4, stronger effect = lower value 0.0669 | locus YAL026C, strain drs2, stronger effect = lower value 0.0635 | locus YAL030W, strain snc1, stronger effect = lower value 0.0686 | locus YBL061C, strain skt5, stronger effect = lower value 0.072 | locus YBR009C, strain hhf1, stronger effect = lower value 0.0625 | locus YBR021W, strain FUR4, stronger effect = lower value 0.0845 | locus YBR023C, strain chs3, stronger effect = lower value 0.0749 | locus YBR171W, strain sec66, stronger effect = lower value 0.383 | locus YBR229C, strain ROT2, stronger effect = lower value 0.0463 | locus YBR231C, strain swc5, stronger effect = lower value 0.0729 | locus YBR279W, strain paf1, stronger effect = lower value 0.122 | locus YCL011C, strain gbp2, stronger effect = lower value 0.0716 | locus YCL016C, strain dcc1, stronger effect = lower value 0.122 | locus YCL029C, strain bik1, stronger effect = lower value 0.0615 | locus YCL061C, strain MRC1 (second series), stronger effect = lower value 0.311 | locus YCL069W, strain vba3, stronger effect = lower value 0.0995 | locus YCR088W, strain abp1, stronger effect = lower value 0.0758 | locus YDL005C, strain med2, stronger effect = lower value 0.382 | locus YDL035C, strain GPR1, stronger effect = lower value 0.0496 | locus YDL040C, strain nat1, stronger effect = lower value 0.312 | locus YDL074C, strain BRE1, stronger effect = lower value 0.0746 | locus YDL101C, strain DUN1, stronger effect = lower value 0.0532 | locus YDL134C, strain PPH21, stronger effect = lower value 0.0467 | locus YDL185W, strain tfp1, stronger effect = lower value 0.606 | locus YDL192W, strain arf1, stronger effect = lower value 0.062 | locus YDR001C, strain nth1, stronger effect = lower value 0.0956 | locus YDR069C, strain doa4, stronger effect = lower value 0.068 | locus YDR101C, strain arx1, stronger effect = lower value 0.0613 | locus YDR137W, strain rgp1, stronger effect = lower value 0.461 | locus YDR150W, strain NUM1, stronger effect = lower value 0.0558 and 0.416 | locus YDR159W, strain sac3, stronger effect = lower value 0.0992 | locus YDR162C, strain NBP2, stronger effect = lower value 0.046 | locus YDR195W, strain ref2 0.166 | locus YDR297W, strain sur2, stronger effect = lower value 0.0894 | locus YDR318W, strain mcm21, stronger effect = lower value 0.0655 | locus YDR334W, strain swr1, stronger effect = lower value 0.0759 | locus YDR335W, strain msn5, stronger effect = lower value 0.103 | locus YDR363W, strain ESC2, stronger effect = lower value 0.174 | locus YDR388W, stronger effect = lower value 0.0557 | locus YDR392W, strain spt3, stronger effect = lower value 0.0847 | locus YDR502C, strain sam2, stronger effect = lower value 0.0692 | locus YEL003W, strain gim4, stronger effect = lower value 0.127 | locus YEL037C, strain rad23, stronger effect = lower value 0.093 | locus YEL061C, strain CIN8 (second series), stronger effect = lower value 0.243 | locus YEL061C, strain CIN8, stronger effect = lower value 0.0479 | locus YER015W, strain faa2, stronger effect = lower value 0.117 | locus YER016W, strain bim1, stronger effect = lower value 0.164 | locus YER110C, stronger effect = lower value 0.072 | locus YER111C, strain swi4, stronger effect = lower value 0.372 | locus YER155C, strain BEM2 (second series), stronger effect = lower value 0.668 | locus YER155C, strain BEM2, stronger effect = lower value 0.0653 | locus YER167W, strain BCK2, stronger effect = lower value 0.05 | locus YFR010W, strain ubp6, stronger effect = lower value 0.0799 | locus YGL078C, strain dbp3, stronger effect = lower value 0.901 | locus YGL086W, strain mad1, stronger effect = lower value 0.0577 | locus YGL167C, strain pmr1, stronger effect = lower value 0.196 | locus YGL173C, strain kem1, stronger effect = lower value 0.168 | locus YGL227W, strain vid30, stronger effect = lower value 0.143 | locus YGL240W, strain doc1, stronger effect = lower value 0.436 | locus YGL248W, strain PDE1, stronger effect = lower value 0.0453 | locus YGL253W, strain hxk2, stronger effect = lower value 0.0687 | locus YGR078C, strain PAC10, stronger effect = lower value 0.0556 and 0.48 | locus YGR135W, strain pre9, stronger effect = lower value 0.0678 | locus YGR229C, strain SMI1, stronger effect = lower value 0.061 and 0.0615 | locus YGR252W, strain gcn5, stronger effect = lower value 0.155 | locus YHR013C, strain ard1, stronger effect = lower value 0.174 | locus YHR027C, strain rpn1, stronger effect = lower value 0.102 | locus YHR079C, strain IRE1 (second series), stronger effect = lower value 0.0574 | locus YHR094C, strain hxt1, stronger effect = lower value 0.059 | locus YHR129C, strain ARP1, stronger effect = lower value 0.0531 | locus YHR142W, strain chs7, stronger effect = lower value 0.0883 | locus YHR200W, strain rpn10, stronger effect = lower value 0.0609 | locus YIL066C, strain RNR3, stronger effect = lower value 0.0471 | locus YIL073C, strain SPO22, stronger effect = lower value 0.158 | locus YIL125W, strain kgd1, stronger effect = lower value 0.91 | locus YIR030C, strain dcg1, stronger effect = lower value 0.0575 | locus YJL092W, strain hpr5, stronger effect = lower value 0.0913 | locus YJL095W, strain BCK1 (second series), stronger effect = lower value 0.0594 | locus YJL115W, strain asf1, stronger effect = lower value 0.155 | locus YJL129C, strain trk1, stronger effect = lower value 0.159 | locus YJL134W, strain LCB3, stronger effect = lower value 0.0479 | locus YJL154C, strain vps35, stronger effect = lower value 0.078 | locus YJL164C, strain tpk1, stronger effect = lower value 0.0754 | locus YJL166W, strain qcr8, stronger effect = lower value 0.0964 | locus YJL168C, strain set2, stronger effect = lower value 0.057 | locus YJL187C, strain SWE1 (second series), stronger effect = lower value 0.046 | locus YJR043C, strain POL32, stronger effect = lower value 0.0587 | locus YJR075W, strain HOC1, stronger effect = lower value 0.0611 and 0.54
